Source: PubChem BioAssay (NCATS)
Inconclusive results are not listed. Active and inactive are the calls of the source. The call rests on the fitted dose curve; in most records, active means well fitted inhibition curve with a large enough effect; inconclusive means small, poorly fitted or top-dose-only effect; inactive means flat fitted curve, though single readings scatter.
On the % scale 0 is the no-effect control and ±100 the full control effect; potency means the concentration at half of the fitted maximal effect.

What follows are compounds tested on astro (assay: Drug repurposing screens with cells derived from glioblastoma tumor samples (AID 1345199; further: nearly all actives have a fitted effect of over 40% in size)). Settings: viability, ATP luminescence, 48 h; series mostly up to 45.9 µM; activity, negative = cell killing: at the top concentration.
Experimental: CD133+ cells were isolated from GBM patient biopsies and cultured as neurospheres. Neurospheres from four patients were used to screen the NCATS pharmaceutical collection (NPC) library of approved drugs and bioactive compounds. […] The neurospheres were incubated with drugs for 48 hours in 1536-well format, then assayed with an ATP content cell viability assay. […] These hits were cherry picked to confirm activity in the four original GBM lines screened plus three other slower growing GMB lines (unable to yield enough cells for a full primary screen). Variable activities of the confirmed primary hits in the different GBM patient lines were observed. The patient line 206 responded to the greatest number of compounds and line 923 responded to the least amount of active compounds.
With `CC(C(=O)O)c1ccc2c(c1)CC(=O)c1ccccc1S2` (stereo not given) the “activity, negative = cell killing” value was -25.3% (inactive). `O=C(O)CSCC(=O)NC1CCSC1=O` (stereo not given) was tested, and the “activity, negative = cell killing” value was -10.5% (inactive). With `Cc1noc(NS(=O)(=O)c2ccc(N)cc2)c1C` the Potency was “inactive”. `Clc1ccccc1CN1CCc2sccc2C1` was tested, and the “activity, negative = cell killing” value was -13.6% (inactive). With `CCCCc1oc2ccc(NS(C)(=O)=O)cc2c1C(=O)c1ccc(OCCCN(CCCC)CCCC)cc1` the Potency was 20 µM (active). In the case of `CCn1cc(C(=O)O)c(=O)c2cc(F)c(N3CCNCC3)cc21`, the Potency was “inactive”. With `O=C(N[C@H](CO)[C@H](O)c1ccc([N+](=O)[O-])cc1)C(Cl)Cl` the Potency was “inactive”. In the case of `COc1ncnc(NS(=O)(=O)c2ccc(N)cc2)c1OC`, the “activity, negative = cell killing” value was -10.6% (inactive). `NC(=O)c1cccnc1` was tested, and the “activity, negative = cell killing” value was -11.4% (inactive). With `O=C(O)CCn1c2c(c3ccccc31)C[C@H](NS(=O)(=O)c1ccc(F)cc1)CC2` the “activity, negative = cell killing” value was -15.2% (inactive). In the case of `CCC(=O)O[C@]1(C(=O)CCl)[C@@H](C)C[C@H]2[C@@H]3CCC4=CC(=O)C=C[C@]4(C)[C@@]3(F)[C@@H](O)C[C@@]21C`, the “activity, negative = cell killing” value was -15.1% (inactive). For `CN(CCOc1ccc(CC2SC(=O)NC2=O)cc1)c1ccccn1` (stereo not given), the “activity, negative = cell killing” value was -23.3% (inactive). `CCn1cc(C(=O)O)c(=O)c2cc(F)c(N3CCNCC3)nc21` was tested, and the “activity, negative = cell killing” value was -8.93% [at 21.2 µM] (inactive). For `CNC(=O)c1cc(Oc2ccc(NC(=O)Nc3ccc(Cl)c(C(F)(F)F)c3)cc2)ccn1`, the Potency was 11.2 µM (active). For `CNS(=O)(=O)Cc1ccc2[nH]cc(CCN(C)C)c2c1`, the “activity, negative = cell killing” value was 0.939% (inactive). `Nc1ccc(S(=O)(=O)Nc2ccccn2)cc1` was tested, and the “activity, negative = cell killing” value was -10.9% [at 21.2 µM] (inactive). With `C[C@@H](CN1CC(=O)NC(=O)C1)N1CC(=O)NC(=O)C1` the “activity, negative = cell killing” value was -16.3% (inactive). In the case of `CCOCC(O)COc1ccc(NC(=O)CC[S+](C)C)cc1` (stereo not given), the “activity, negative = cell killing” value was -7.14% (inactive). For `CCN(C)C(=O)Oc1cccc([C@H](C)N(C)C)c1`, the “activity, negative = cell killing” value was -11.5% (inactive). In the case of `CC(C)NCC(O)c1ccc(NS(C)(=O)=O)cc1` (stereo not given), the Potency was “inactive”. In the case of `C[C@@H](NCCCc1cccc(C(F)(F)F)c1)c1cccc2ccccc12`, the Potency was 22.4 µM (active). For `CCn1cc(C(=O)O)c(=O)c2cc(F)c(N3CCN(C)CC3)cc21`, the “activity, negative = cell killing” value was -13.3% (inactive). With `CC(C)(Sc1cc(C(C)(C)C)c(O)c(C(C)(C)C)c1)Sc1cc(C(C)(C)C)c(O)c(C(C)(C)C)c1` the “activity, negative = cell killing” value was -0.288% [at 21.2 µM] (inactive). `CC(=O)Oc1ccccc1C(=O)Nc1ncc([N+](=O)[O-])s1` was tested, and the Potency was 5.01 µM (active). For `COc1c(N2CCNC(C)C2)c(F)cc2c(=O)c(C(=O)O)cn(C3CC3)c12` (stereo not given), the “activity, negative = cell killing” value was -9.7% (inactive). In the case of `Cn1c(=O)c2c(ncn2CC(O)CO)n(C)c1=O` (stereo not given), the “activity, negative = cell killing” value was -3.8% [at 21.2 µM] (inactive). In the case of `COc1ccc2cc3[n+](cc2c1OC)CCc1cc2c(cc1-3)OCO2`, the Potency was 6.31 µM (active). With `CCC(=O)O[C@]1(C(=O)SCF)[C@H](C)C[C@H]2[C@@H]3C[C@H](F)C4=CC(=O)C=C[C@]4(C)[C@@]3(F)[C@@H](O)C[C@@]21C` the “activity, negative = cell killing” value was -18.9% [at 21.2 µM] (inactive). `CCOC(=O)[C@H](CCc1ccccc1)N[C@H]1CS[C@H](c2cccs2)CN(CC(=O)O)C1=O` was tested, and the “activity, negative = cell killing” value was -0.268% (inactive). `O=C(O)c1cn(C2CC2)c2cc(N3CCNCC3)c(F)cc2c1=O` was tested, and the “activity, negative = cell killing” value was -12.6% [at 21.2 µM] (inactive). `C[C@]12C=CC(=O)C=C1CC[C@@H]1[C@@H]2C(=O)C[C@@]2(C)[C@H]1CC[C@]2(O)C(=O)CO` was tested, and the “activity, negative = cell killing” value was -15.3% (inactive). For `CC1(C)[C@H](C(=O)O)N2C(=O)C[C@H]2S1(=O)=O`, the “activity, negative = cell killing” value was 4.13% (inactive). With `Cc1ccnc2c1NC(=O)c1cccnc1N2C1CC1` the “activity, negative = cell killing” value was -14.3% (inactive). `CN1CCN(c2c(F)cc3c(=O)c(C(=O)O)cn(CCF)c3c2F)CC1` was tested, and the “activity, negative = cell killing” value was -8.32% (inactive). In the case of `CNCC[C@H](Oc1cccc2ccccc12)c1cccs1`, the Potency was 28.2 µM (active). For `CCN(CC)CC#CCOC(=O)C(O)(c1ccccc1)C1CCCCC1` (stereo not given), the “activity, negative = cell killing” value was -21.8% (inactive). In the case of `Cc1cccc(Nc2ccncc2S(=O)(=O)NC(=O)NC(C)C)c1`, the “activity, negative = cell killing” value was -20.9% [at 21.2 µM] (inactive). For `CC(C)OC(=O)C(C(=O)OC(C)C)=C1SC=CS1`, the “activity, negative = cell killing” value was -21% (inactive). `Cc1oc(=O)oc1CN1CCN(c2cc3c(cc2F)c(=O)c(C(=O)O)c2n3C(C)S2)CC1` (stereo not given) was tested, and the “activity, negative = cell killing” value was -19.8% (inactive). In the case of `CC(C)C1CCC(C(=O)N[C@H](Cc2ccccc2)C(=O)O)CC1` (stereo not given in full), the “activity, negative = cell killing” value was -17.4% (inactive).
